Laboratory results reported in PubChem BioAssay AID588398 (Broad Institute, 2011).
In all, about 1,200 compounds went through this assay and about 110 (9.2%) were called active. Roughly 8% stayed inconclusive and do not appear here. A selection follows. Entries with a potency or affinity are not part of this list. A number with no mark means an inactive call.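 Rule for the calls: active = pathway reporter half-maximal dose under half the control reporter's, or control reporter unaffected while pathway reporter is inhibited; inconclusive = either signal flat at 30 to 70% inhibition or poorly fitted; inactive = the rest.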

test: LMP1 TES1 pathway selectivity over dsRED control – imaging, HEK293T, dual-color eGFP/dsRED, cherry-picks, selectivity assay for LMP1 NF-kB inhibitor project, dose response (AID 588398); conditions: 48 h; HEK293T Tet-On dsRED counter-screen channel, at 19.5 µM (top of the series); activity change, negative = inhibition: at the top concentration;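 note: 0% = median of neutral control wells and -100% = median of MG132 positive control wells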

Row | SMILES | activity change, negative = inhibition
1 | CCOC(=O)C1=C(C)N(C)C(=O)NC1c1ccccc1OC (stereo unspecified) | 14.8%
2 | O=C(Nc1cc(S(=O)(=O)N2CCOCC2)ccc1Cl)c1ccncc1 | 8.81%
3 | O=C1C2CCCN2c2ccc(S(=O)(=O)N3CCOCC3)cc2N1Cc1ccccc1F (stereo unspecified) | -10.2%
4 | CCn1nc(C(=O)Nc2nc(-c3ccccn3)cs2)c2ccccc2c1=O | 13.2%
5 | COc1ccc(C2CC(C(F)(F)F)n3ncc(C(=O)NCc4cccnc4)c3N2)cc1OC (stereo unspecified) | 3.54%
6 | C=CCN=C1NN=C(c2cc(C)n(CCOC)c2C)CS1 | 5.31%
7 | Cc1cccc(C)c1NC(=O)CN(C)CC(=O)Nc1ccccc1Oc1ccccc1 | 13.9%
8 | Cc1sc2nc(SCC(=O)OC(C)C)n(C)c(=O)c2c1C | 25.6%
9 | O=C(c1ccc(Cl)cc1)N1CCN(CCOc2ccccc2)CC1 | 8.86%
10 | Cc1cccc(Cn2cc(SCC(=O)Nc3nccs3)c3ccccc32)c1 | 20.8%
11 | O=C(CSc1nc2ccccc2c(=O)n1CCCN1CCOCC1)Nc1ccc(Br)cc1 | 0.76%
12 | O=C(Cn1cc(CNC(=O)C2CCCCC2)nn1)Nc1cc(C(F)(F)F)ccc1Cl | -3.45%
13 | COc1ccc(NC(=O)c2cc3ccccc3oc2=O)cc1 | 2.5%
14 | COc1ccc(C(=O)Nc2cccc(C(=O)N/N=C/c3ccc(OC)cc3OC)c2)cc1 | 11.3%
15 | COc1cc(NC(=S)N2CCN(CCO)CC2)cc(OC)c1 | -3.32%
16 | CCCc1nc(SCC(=O)NCc2ccco2)c2c(=O)n(C)c(=O)n(C)c2n1 | -8.24%
17 | Oc1c(N=NC(=S)Nc2ccccc2F)c2ccccc2n1Cc1ccccc1F | 78.1%
18 | O=C1C=Cc2cccc3ccc(O)c1c23 | -25.7%
19 | COc1ccc(OC)c(CCNC(=O)CCn2nc(C)c3c(C)n(-c4ccccc4)nc3c2=O)c1 | 33%
20 | CC1S/C(=C(\C#N)C(=O)NCc2ccco2)N(Cc2ccco2)C1=O (stereo unspecified) | 11.3%
21 | O=C(O)CN1C(=O)/C(=C\c2ccccc2OCc2ccc(Cl)cc2Cl)SC1=S | 21%
22 | CCc1ccc(/C=C2\SC(=S)N(CCCC(=O)NC3=NCCS3)C2=O)cc1 | 3.24%
23 | COc1cc(/C=C2/SC(=S)N(Cc3ccccc3)C2=O)ccc1OCC(=O)O | 3.87%
24 | Cc1ccc(C2=C/C(=C\c3cccnc3)C(=O)O2)cc1 | -0.215%
25 | O=C(CCCN1C(=O)/C(=C/c2ccccc2Cl)SC1=S)NNC(=O)c1ccccc1Cl | 7.28%
26 | CCCC(C)NC(C)C(=O)NC1CCCC1 (stereo unspecified) | -5.26%

Row | SMILES | activity change, negative = inhibition
27 | COc1ccc(C(=O)Nn2c(SCC(=O)NCc3ccco3)nc3ccccc3c2=O)cc1 | 11.7%
28 | O=C(Nc1ccc(Br)cc1)C1CC(O)CN1C(=O)OCc1ccccc1 (stereo unspecified) | -3.55%
29 | CCOc1ccc(NC(=O)CCc2nnc3ccc(N4CCC5(CC4)OCCO5)nn23)cc1 | 13.6%
30 | COc1ccc(N2CCN(c3ncnc4c3[nH]c3ccccc34)CC2)cc1 | 5.9%
31 | CC1(C)CN(Cc2ccccc2)C(=O)[C@H]1CC(=O)Nc1ccccc1 | 5.59%
32 | CC(=O)c1ccccc1OCC(=O)Nc1cccc(S(=O)(=O)N2CCCC2)c1 | 2.44%
33 | Cc1ccc(C(=O)Nc2cccc(C(F)(F)F)c2)cc1Nc1ncnc2nc[nH]c12 | -99.5%
34 | CC(=O)Nc1ccc(C=NNc2nnc(NN=Cc3ccc(NC(C)=O)cc3)c3ccccc23)cc1 | 9.1%
35 | Cc1ccnc(NC(=O)c2cccc(NC(=O)c3ccc(Cl)c(Cl)c3)c2)c1 | 20.3%
36 | COc1ccc(NC(=O)COC(=O)/C=C/c2ccc(OC)c(S(=O)(=O)N3CCOCC3)c2)cc1 | 10.3%
37 | COc1ccc(C=C2CS(=O)(=O)CC(=Cc3ccc(OC)cc3)C2=O)cc1 | -98.7%
38 | COC(=O)[C@@]1(Cc2ccccc2)[C@H]2C(=O)N(Cc3ccccc3)C(=O)[C@H]2[C@H]2CN=C(SCc3ccc(Cl)cc3)N21 | -98.9%
39 | CCOc1ccc(NC(=S)N=Nc2c(O)[nH]c3ccccc23)cc1 | 53.1%
40 | CC(NC(=O)CNC(=O)OCc1ccccc1)C(=O)N1CC(O)CC1C(=O)OCc1ccccc1 (stereo unspecified) | 0.54%
41 | CCN1CCN(Cc2ccc(NC(=O)c3ccc(C)c(NC(=O)c4cccc5[nH]ccc45)c3)cc2C(F)(F)F)CC1 | -39.3%
42 | Cc1ccc(C)c(Cn2c(O)c(N=NC(=S)Nc3ccccc3F)c3ccccc32)c1 | -7.63%
43 | COc1cc(OC)cc(-c2cc3nc(C)c(CCC(=O)O)c(C)n3n2)c1 | 2.12%
44 | O=C(C[n+]1ccccc1)N/N=C/c1ccc(O)cc1 | -1.14%
45 | C#CCN(C[C@@H]1[C@@H](OC(=O)NCc2ccccc2F)[C@@H](OC(=O)NCc2ccccc2F)Cn2c(=O)ccc(=O)n21)S(=O)(=O)c1ccc(C)cc1 | -99%
46 | Cc1ccnc(NC(=O)c2ccc(OCC3CCCO3)cc2)c1 (stereo unspecified) | 30.4%
47 | Cc1ccc(-n2c(=O)c3c(c4cc(C)ccc4n3C)n(CC(=O)NCC3CCCO3)c2=O)cc1 (stereo unspecified) | 1.42%
48 | CCOc1ccc(C(=O)NC(=S)N(Cc2ccccc2)Cc2ccccc2)cc1 | 7.66%
49 | O=C(Nc1cc(Cl)ccc1Cl)C1Cc2ccccc2O/C1=N\O (stereo unspecified) | -18.5%
50 | CCOC(=O)c1sc2nc(C)nc(NCc3ccccc3)c2c1C | 42.5%
51 | COc1ccc(CN2C(=O)c3cccnc3C2Nc2cc(Cl)ccc2OC)cc1 (stereo unspecified) | 22.8%
52 | CCC(=O)NC(c1ccc(C)cc1)c1cc(Cl)c2cccnc2c1O (stereo unspecified) | 0.319%

Row | SMILES | activity change, negative = inhibition
53 | CC(=O)NC(c1ccc(Cl)cc1Cl)c1ccc2cccnc2c1O (stereo unspecified) | -95.7%
54 | CCC(=O)NC(c1cc(Cl)c2cccnc2c1O)C1CC1 (stereo unspecified) | -92.9%
55 | CN(C)S(=O)(=O)c1ccc(Cl)c(C(=O)NCCNC(=O)c2cc(S(=O)(=O)N(C)C)ccc2Cl)c1 | 24.3%
56 | CCNc1nc(CN2CCOCC2)nc2sc3c(c12)CCC3 | 23.2%
57 | Cc1nn(-c2ccccc2)c(Cl)c1C(=O)N1CCN(c2ncnc3c2cnn3-c2ccccc2)CC1 | -100%
58 | O=c1nc(N/N=C/C=C/c2ccccc2)cn[nH]1 | 27.4%
59 | CN(CCNC(=O)C1CCN(S(=O)(=O)N2CCOCC2)CC1)CCc1ccccc1 | -1.32%
60 | O=C(N/N=C/c1cc2c3c(c1O)CCCN3CCC2)c1ccccc1O | -97.2%
61 | CCOC(=O)C1CCN(S(=O)(=O)Cc2ccccc2)C1=O (stereo unspecified) | 3.01%
62 | CCOC(=O)CCSc1nc(N2CCOCC2)c2c(c1C#N)CC(C)(C)OC2 | 28.4%
63 | COc1ccc(C=NNc2nc3ccccc3s2)cc1 | -14.4%
64 | C(=Cc1nc2ccccc2o1)c1ccc2c(c1)OCO2 | 16.1%
65 | c1ccn2cc(-c3ccc4c(c3)OCCO4)nc2c1 | 23.6%
66 | CC1CCN(CCOc2ccc(C(=O)c3ccccc3)cc2)CC1 | 36.3%
67 | CCC(C)[C@H](NC(=O)NCc1cccnc1)C(=O)OC (stereo partly specified) | 4.65%
68 | CCOc1ccc(Nc2ncnc3ccc([N+](=O)[O-])cc23)cc1 | -42.1%
69 | Cc1cc(C(=O)COc2cccnc2[N+](=O)[O-])c(C)n1-c1ccccc1F | -11.3%
70 | O=C1CCCCC1Sc1nnc(-c2ccc3c(c2)OCO3)o1 (stereo unspecified) | 4.25%
71 | C=CCn1c(=O)/c(=C/c2ccc(Cl)cc2)s/c1=C(\C#N)c1nnc2n1CCCCC2 | -6.95%
72 | Cc1ccc(OCC(=O)NNC(=S)NC(=O)C2CCCCC2)c(C)c1 | 10.5%
73 | Cc1cc(NC(=O)c2ccc(C)s2)n(-c2nc3ccccc3[nH]2)n1 | 55.5%
74 | COc1ccc(OC)c(NC(=O)COC(=O)COc2ccc(Nc3ccccc3)cc2)c1 | -1.56%
75 | C(=Cc1cnc2ccccc2n1)c1ccc2c(c1)OCO2 | 7.85%
76 | CCOc1ccc(NC(=O)c2ccc(N3CC4CC(C3)c3cccc(=O)n3C4)c(NC(=O)c3cccnc3)c2)cc1 (stereo unspecified) | 21.6%
77 | COc1ccc(N2C(=O)C(Cl)=C(NCc3ccccc3)C2=O)cc1 | -1.67%
78 | Cc1ccc(S(=O)(=O)N2CCN(C(=O)COC(=O)COc3ccc(Cl)cc3)CC2)c(C)c1 | -2.22%

Row | SMILES | activity change, negative = inhibition
79 | CCOc1ccccc1/C=C/c1onc(C)c1S(=O)(=O)N1CCC(C(=O)N(CC)CC)CC1 | -12.9%
80 | CCOC(=O)N1CCC(NC(=O)C2CCCN(Cc3nc(-c4cccc(Cl)c4)oc3C)C2)CC1 (stereo unspecified) | 6.91%
81 | COc1ccc(S(=O)(=O)N2CCCCCC2)cc1C(=O)OCc1cccc(OC)c1OC | 0.989%
82 | Fc1cccc(Cl)c1/C=N/n1c(-c2cccnc2)n[nH]c1=S | 10.6%
83 | CC(=O)c1cccc(NC(=O)Nc2ccc(C(=O)N3CCOCC3)cc2)c1 | -34.4%
84 | O=C(c1ccccc1Br)N1CCN(Cc2ccc3c(c2)OCO3)CC1 | -23.1%
85 | CCC(=O)NC(c1ccc(Cl)cc1Cl)c1ccc2cccnc2c1O (stereo unspecified) | -96.5%
86 | CC(=O)NC(c1ccc(Cl)cc1)c1ccc2cccnc2c1O (stereo unspecified) | -97.4%
87 | Cc1ccc2[nH]c3c(c2c1)CCCC3NC(=O)CCl (stereo unspecified) | -99.7%
88 | Cc1cccc(-n2c(O)c(C=Nc3c(C)n(C)n(-c4ccccc4)c3=O)c3ccccc3c2=O)n1 | 13.3%
89 | CC(=O)OC1CCC2(C)C(CCC3C4CC=C(C(C)=O)C4(C)OC(=O)CC32)C1 (stereo unspecified) | -18.4%
90 | O=C1NC(=O)/C(=C\c2ccc(OCc3cccc(C(=O)O)c3)c(Cl)c2)N1 | 19.6%
91 | CN1CCN(C(=O)C2=C[C@@H](C(C)(C)C)C[C@@H](OCc3ccc(CO)cc3)O2)CC1 | 0.267%
92 | COc1ccc(N2CCN(CCNC(=O)CCCn3c(=O)[nH]c4cc(Cl)ccc4c3=O)CC2)cc1 | 0.649%
93 | CCn1c2ccccc2c2cc(/C=N/NC(=O)c3ccncc3)ccc21 | -99%
94 | CCn1c2ccccc2c2cc(/C=N/NC(=O)c3cc(O)cc(O)c3)ccc21 | -72.5% [HEK293T LMP1 TES1-eGFP reporter, at 6.8 µM]
95 | CCn1c(SC(C)C)nnc1-c1c[nH]c2ccccc12 | 5.13%
96 | CC1CC(C)C(=O)C(C(CC2CC(=O)NC(=O)C2)OC(=O)CC(=O)c2ccccc2)C1 (stereo unspecified) | -83.3%
97 | COc1cc(C(c2sc3nc(C)nn3c2O)N2CCc3ccccc3C2)cc(OC)c1OC (stereo unspecified) | 23.8%
98 | CCOc1ccccc1NC(=O)Cn1c(=O)sc2ccccc21 | -18.1%
99 | O=C(NC(c1ccc(Cl)cc1)c1cc(Cl)c2cccnc2c1O)c1cccnc1 (stereo unspecified) | -5.67%
100 | CCOc1cc(Br)cc(/C=N/NC(=O)c2cccnc2)c1O | 7.87%
101 | Cc1cc(N2CCOCC2)c2c(N)c(Br)cc(C)c2n1 | -92.6%
